Compounds without any hit were thinned out: in the full panel of roughly 83,000, 20% have a hit.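 Percent growth is the endpoint: 0 to 100 indicates growth inhibition (40 means 60% inhibition), 0 means no net growth, and negative values indicate cell death.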 Values without a mark were called inactive. The source made the active and inactive calls. The calls were made as follows: active = growth percent below 10; inactive = the rest.
Columns and labels:
Assay in all cases: NCI-60 one-dose screen, 48 h (100 = growth as untreated, 0 = no growth, -100 = all killed)
Settings in all cases: 10 µM unless noted
HCT-15 colon = test system: HCT-15 colon
HT29 colon = test system: HT29 colon
SNB-75 CNS = test system: SNB-75 CNS
SNB-19 CNS = test system: SNB-19 CNS
U251 CNS = test system: U251 CNS
PC-3 prostate = test system: PC-3 prostate
SK-MEL-5 melanoma = test system: SK-MEL-5 melanoma
UACC-62 melanoma = test system: UACC-62 melanoma
LOX IMVI melanoma = test system: LOX IMVI melanoma
SK-MEL-28 melanoma = test system: SK-MEL-28 melanoma

SMILES	growth (HCT-15 colon)	growth (HT29 colon)	growth (SNB-75 CNS) [%]	growth (SNB-19 CNS) [%]	growth (U251 CNS)	growth (PC-3 prostate)	growth (SK-MEL-5 melanoma)	growth (UACC-62 melanoma)	growth (LOX IMVI melanoma)	growth (SK-MEL-28 melanoma)
O=C(Nc1cc(=O)[nH]c(=O)[nH]1)C(Cl)Cl	103%	102%	96.9	99	99.5%	92%	102%	88.9%	100%	111%
O=C(CSC(=S)N1CCCCC1)Nc1ccccc1	99.1%	91.2%	93.1	99.6	97.6%	92.6%	97.5%	91.6%	94.2%	104%
COC(=O)c1nc(-c2ccccc2)oc1S(=O)(=O)n1nc(-c2ccccc2)cc1N	63.6%	43.1%	93.4	101	97%	102%	94.7%	95.2%	72.3%	89.6%
C=C(C)[C@@H]1CC[C@]2(C(N)=O)CC[C@]3(C)[C@H](CC[C@@H]4[C@@]5(C)CCCNC(C)(C)[C@@H]5CC[C@]43C)[C@@H]12	50.2%	16.4%	76	87.3	58.7%	50.3%	67.2%	87.4%	76.9%	85.1%
CC(=O)c1cc2c(N)c(C(=O)Nc3ccccn3)sc2nc1C	82.8%	85.5%	75.1	82.4	77.7%	99.3%	64.5%	57.8%	91.6%	82.1%
COc1ccccc1Nc1nnc(-c2ccc(Cl)cc2)o1	33.1%	16.1%	55.1	46.4	34.4%	56.7%	37.6%	51.8%	51.7%	64%
COc1c(O)cc2oc3cc(O[C@@H]4OC(C)[C@@H](O)[C@H](O)C4O)c(CC=C(C)C)c(O)c3c(=O)c2c1CC=C(C)C (stereo not given in full)	85.1%	84.3%	88.9	102	86.6%	74.9%	91%	96.9%	89.3%	105%
COC(=O)c1oc2c(C(=O)/C=C/c3ccc(OC)cc3)c(OCCCN3CCCCC3)ccc2c1C	3.33% (active)	3.92% (active)	33.6	38.4	12%	-2.46% (active)	-60.9% (active)	40.1%	-26.1% (active)	-51.4% (active)
O=CN1N=C(c2ccc3c(c2)OCO3)CC1c1cccc(Nc2ccnc3cc(C(F)(F)F)ccc23)c1 (stereo not given)	70.9%	73.4%	89	89.8	88.7%	56.8%	50.7%	55.2%	76%	100%
CCOC(=O)CC[C@H](NC(=O)c1ccc(NC)c2ccccc12)C(=O)OCC	96.1%	105%	91.8	92.4	97.8%	80.2%	97.2%	89.7%	93.8%	103%
CSc1nc(-c2ccc(F)cc2)c(C#N)c(N2CCOCC2)n1	98.6%	92.3%	73.8	92.9	89.3%	89.9%	94.8%	78.9%	99.2%	101%
COc1ccc(/C=C/C(=O)Nc2ncnc3nc[nH]c23)cc1	92.2%	96.5%	82	99.7	99.4%	98.1%	94.8%	81.8%	101%	99.4%
CCSc1nc(Cl)c(C#N)c(-c2ccc(F)cc2)n1	88.1%	92.6%	80.3	92.7	91.6%	98.9%	97.1%	93.4%	87.1%	101%
Nc1c(C(=O)Nc2ccccc2Cl)sc2nc3c(cc12)CN(Cc1ccccc1)CC3	95.7%	101%	113	109	114%	104%	97.7%	101%	99.7%	102%
COc1ccc2c(c1)C1(C(=O)N2)C(C#N)=C(c2ccccc2)Nc2c1c(-c1ccccc1)nn2-c1ccccc1 (stereo not given)	85%	43%	33.8	59.7	9.08% (active)	7.28% (active)	58.6%	85.1%	52.7%	42.9%
C[C@H]1[C@H](C)CC[C@]2(C(=O)OCCOCCOCC[P+](c3ccccc3)(c3ccccc3)c3ccccc3)CC[C@]3(C)C(=CC[C@@H]4[C@@]5(C)CC[C@H](OC(=O)C(Cl)Cl)C(C)(C)[C@@H]5CC[C@]43C)[C@H]12	17.1%	3.81% (active)	19.7	20.4	11.3%	5.1% (active)	-97.7% (active)	-23.9% (active)	-21.1% (active)	30%
C=C1C(=O)O[C@H]2[C@H]1CC/C(COC(=O)c1cccnc1N)=C\CC[C@@]1(C)O[C@@H]21	0.999% (active)	-10.4% (active)	66	25.7	28.8%	24.8%	15.3%	33%	7.48% (active)	19.6%
C#CCOC(=O)[C@]1(C)CCC[C@]2(C)[C@H]3C[C@H]4C(C(C)C)=C[C@]3(CC[C@H]21)[C@@H]1C(=O)CCC(=O)[C@@H]14	92.6%	71.1%	90.3	86	87.6%	49.7%	85.5%	63.1%	78.8%	95.3%
CCOC(=O)c1sc(/N=C2\NC(=O)/C(=C/c3ccc(N4CCN(C)CC4)cc3)S2)nc1C	95.9%	86.9%	101	104	106%	102%	98%	113%	65.7%	113%
COc1ccc(-n2cc(COc3ccc4c5ccnc(C)c5n(CC(C)C)c4c3)nn2)cc1	63.4%	16%	61.8	78.4	69.9%	55.6%	58.2%	71%	77.3%	87.4%
COc1ccc(Cl)c([N+](=O)[O-])c1	103%	107%	98.2	103	106%	105%	99.2%	97%	97.2%	106%
CCCCCOC(=O)c1ccccc1O	97.4%	96.5%	83.1	106	101%	86.9%	103%	97.9%	104%	110%
C#CCN1C(=O)c2ccccc2N(CC#C)C12CCN(Cc1cn(CC(=O)Nc3ccccc3C(N)=O)nn1)CC2	86.8%	85.1%	78.3	90.5	97.2%	83.7%	76.9%	74.3%	87%	93.4%
C=C(C)[C@@H]1CC[C@]2(C(=O)n3ccnc3)CC[C@]3(C)[C@H](CC[C@@H]4[C@@]5(C)CCCNC(C)(C)[C@@H]5CC[C@]43C)[C@@H]12	3.01% (active)	1.76% (active)	81.1	52.6	-45.5% (active)	12.9%	-97.9% (active)	31.9%	-92% (active)	-51.5% (active)
Nn1c(SCC(=O)Nc2ccc(Cl)cc2)nnc1-c1cc(F)c(Cl)cc1Cl	79.3%	95%	81.2	98	94.4%	85.7%	86.6%	65.8%	86%	98.1%
CC1CCCN(CCCCCOc2ccc3oc4ccccc4c(=O)c3c2)C1 (stereo not given)	26.4%	8.93% (active)	75.8	83.6	62.7%	73.7%	-59.2% (active)	-26.5% (active)	33.2%	45%
